# Measurements reported in the supplement of paper PMC6555819.
# Experiments:
# Experiment in all cases: PBM binding z-score (relative to random genomic background probes); higher = stronger binding; sequences stand for … in GC…GCGATTGACAGCGTAGAATGAAGG
# [1] = tested on: PPARg:RXRa DBDmut IVT, anti-RXR (DBD mutation: RXRa K156A/R161A, NR concentration 270 nM, RXRa partner concentration 90 nM)
# Summary of the method: (§1)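 Binding z-scores take random background probes as their reference. They come from custom Agilent 4×180K protein-binding microarrays incubated 1 h with ligand-free nuclear receptor dimers, with antibodies against each partner (one per run) detecting binding. Scanned fluorescence was regression-normalized.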
# [2] = tested on: PPARg:RXRa IVT, anti-PPARg (NR concentration 270 nM, RXRa partner concentration 90 nM)
# Summary of the method: as §1
# [3] = tested on: PPARg homodimer (NR concentration 180 nM)
# Summary of the method: as §1
# [4] = tested on: PXR:RXRa (NR concentration 270 nM, RXRa partner concentration 90 nM)
# Summary of the method: as §1
# [5] = tested on: PXR homodimer (NR concentration 270 nM)
# Summary of the method: as §1
# [6] = tested on: RARa:RXR (NR concentration 270 nM, RXRa partner concentration 90 nM)
# Summary of the method: as §1
# [7] = tested on: RARa homodimer (NR concentration 270 nM)
# Summary of the method: as §1
# [8] = tested on: RARb:RXRa (NR concentration 270 nM, RXRa partner concentration 90 nM)
# Summary of the method: as §1
# [9] = tested on: RARb homodimer (NR concentration 270 nM)
# Summary of the method: as §1
# [10] = tested on: RARg:RXRa (NR concentration 270 nM, RXRa partner concentration 90 nM)
# Summary of the method: as §1
# [11] = tested on: RARg homodimer (NR concentration 270 nM)
# Summary of the method: as §1
# [12] = tested on: RXRa DBDmut IVT, anti-RXR (DBD mutation: RXRa K156A/R161A, NR concentration 90 nM)
# Summary of the method: as §1
# [13] = tested on: RXRa homodimer (NR concentration 180 nM)
# Summary of the method: as §1
# [14] = tested on: THRa:RXRa (NR concentration 90 nM, RXRa partner concentration 90 nM)
# Summary of the method: as §1
# [15] = tested on: THRa homodimer (NR concentration 90 nM)
# Summary of the method: as §1
# [16] = tested on: VDR homodimer (NR concentration 270 nM)
# Summary of the method: as §1
Sequence,PBM binding z-score [1],PBM binding z-score [2],PBM binding z-score [3],PBM binding z-score [4],PBM binding z-score [5],PBM binding z-score [6],PBM binding z-score [7],PBM binding z-score [8],PBM binding z-score [9],PBM binding z-score [10],PBM binding z-score [11],PBM binding z-score [12],PBM binding z-score [13],PBM binding z-score [14],PBM binding z-score [15],PBM binding z-score [16]
CTATGTAGGTTAAGGGGGTCTTTCAGTTTGAAAG,7.13,7.07,2.14,2.15,1.64,1.84,0.701,1.89,1.69,1.56,1.25,0.662,1.48,1.94,0.841,1.31
TCGAGTAGGTTACGGGGGCATTCATGGATGAAGA,5.12,5.88,1.86,3.32,1.27,2.88,0.144,2.51,2.23,3.37,2.71,1.74,2.93,2.63,1.13,3.57
CTATGTAGGTTCAGGGGGTCATTCAGTTTGAAAG,3.32,4.65,3.3,6.29,10.6,6.89,2.03,3.59,3.91,5.72,3.84,3.68,7.14,3.7,2.11,6.83
CTATGTTGGTTAAGGGGGTCATTCAGTTTGAAAG,3.11,5.29,4.17,5.75,10.8,5.62,4.36,3.51,3.86,4.63,3.46,2.63,5.18,3.75,3.17,6.63
CTATGTAGGTTAAGGTGGTCATTCAGTTTGAAAG,7.1,7,1.36,0.913,0.758,0.941,0.483,1.53,1.42,1.02,1.05,0.518,1.08,1.36,0.282,0.721
CTGTGTAGGTTAAGGGGGTCATTCAGTTTGAAAG,5.16,6.16,3.62,5.84,10.9,5.48,2.01,3.67,4.19,5.13,4.04,2.68,5.91,3.89,2.98,5.36
CCGAGTAGGTTACGAGGGGGCCTTCAGTGCGAAT,4.2,4,1.59,1.73,0.533,1.56,0.0772,1.47,0.846,2.15,1.32,0.265,0.978,2.11,0.4,0.498
CTATGTAGGTTAAGGGGGTCATTTAGTTTGAAAG,7.59,7.5,3.59,5.59,10.3,5.8,1.96,3.51,3.86,5.19,3.66,2.54,5.85,3.83,2.03,5.81
TCGAGTAGGTTACGAGGGCATTCAGGGATGAAGA,3.87,4.89,0.36,1.43,0.25,1.69,-0.742,1.63,1.43,1.55,1.13,0.248,1.58,3.1,0.0603,1.27
CTACGTAGGTTAAGGGGGTCATTCAGTTTGAAAG,2.95,4.54,2.77,5.94,11.4,6.06,0.985,3.63,3.61,5.6,4.1,1.87,6.27,3.9,1.23,6.07
CTATGTAGGTTAAGGGGGTCAGTCAGTTTGAAAG,7.45,7.33,3.02,4.52,6.85,4.15,0.767,3.2,3.63,4.2,3.72,1.75,4.08,3.17,1.89,3.99
CCGAGTAGGTTACGAGGGGGCATTCACTGCGAAT,4.81,4.25,1.02,4.44,0.728,2.66,0.267,2.12,2.02,3.01,2.43,1.06,1.98,3.81,0.568,2.51
CCGAGTACGTTACGAGGGGGCATTCAGTGCGAAT,0.709,1.25,1.37,3.35,6.19,2.07,0.384,1.29,1.5,1.85,1.41,3.95,1.17,2.36,0.395,4.78
